{
  "source": "PubChem BioAssay (NCI)",
  "note": "About 83,000 compounds went through this panel and 20% of them were active in at least one assay; those are over-represented in the sample as a whole.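 Values shown are percent growth following 48 h exposure of cells in 96-well plates to a single concentration of compound; below 10 was considered active.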 Values without a mark were called inactive. Calls of active or inactive are those of the source.",
  "data": [
    {"system": "HCT-116 colon", "assay": "NCI-60 one-dose screen, 48 h (100 = growth as untreated, 0 = no growth, -100 = all killed)", "settings": "10 µM unless noted", "values": [
      {"compound": "COc1cc(Br)c(OC)cc1Br", "growth": "91.5%"},
      {"compound": "O=C(Nc1ccc(I)cc1)c1cc([N+](=O)[O-])ccc1O", "growth": "19.3%"},
      {"compound": "COC(=O)CCCCCCN=Cc1c(O)c(O)c(C(C)C)c2cc(C)c(-c3c(C)cc4c(C(C)C)c(O)c(O)c(C=NCCCCCCC(=O)OC)c4c3O)c(O)c12", "growth": "8.17% (active)"},
      {"compound": "C=CCn1c(C)nc2ccc(Nc3nc(Nc4ccc(F)cc4)nc4ccccc34)cc21", "growth": "26.9%"},
      {"compound": "Clc1ccc2c(c1)NC1(CCSc3ccccc31)n1nccc1-2", "note": "(stereo not drawn)", "growth": "89.4%"},
      {"compound": "c1cc(-c2ccc3c(c2)OCO3)n2nccc2n1", "growth": "102%"},
      {"compound": "COc1ccc(-c2nnc(COc3ccc(NS(=O)(=O)c4ccc(OC)cc4)cc3F)o2)cc1", "growth": "67.2%"},
      {"compound": "CCNC(=O)CCCCC(=O)c1c(C)[nH]c(/C=C2\\N=C(c3ccc[nH]3)C=C2OC)c1C", "growth": "-100% (active)"},
      {"compound": "CC[C@H](C)[C@H]1NC(=O)[C@@H](N[C@](C)(O)[C@@H](N)CC(C)C)[C@@H](C)OC(=O)[C@H](Cc2ccc(OC)cc2)N(C)C(=O)[C@@H]2CCCN2C(=O)[C@H](CC(C)C)NC(=O)[C@@H](C)C(=O)[C@H](C(C)C)OC(=O)C[C@@H]1O", "growth": "-15.1% (active)"},
      {"compound": "O=C(CNC(=O)c1cccc2ccccc12)Nc1ccccc1Oc1ccccc1", "growth": "-2.26% (active)"},
      {"compound": "Clc1nc(-c2cccnc2)nc2sc3c(c12)CCCCCC3", "growth": "97.1%"},
      {"compound": "O=C(C[N+](=O)[O-])c1ccc(Cl)cc1", "growth": "101%"},
      {"compound": "COc1cc2nc(Cl)nc(NCCO)c2cc1OC", "growth": "113%"}
    ]}
  ]
}
